# In patent publication US20200172896, “EVOLUTION OF BIOACTIVE SEQUENCE-DEFINED SYNTHETIC POLYMERS USING DNA-TEMPLATED POLYMERIZATION” (President and Fellows of Harvard College, published 2020):
# Biological target: PCSK9 (Homo sapiens, UniProt Q8NBP7;Q8NBP7 Q8NBP7:31-152,Q8NBP7:153-692)
# Test: SPR; vs PCSK9-A5; salmon sperm DNA
# Conditions: tags: ACROBiosystems PC9-H5223; label: 5' dual biotin-iSp18; ssDNA; as PCSK9-A5 except codon 13 CAC unmodified [codon 13 CAC (nt 55-57) unmodified; other codons as PCSK9-A5 (including phenol at codon 9 TTT nt 43-45, cyclopentyl at codon 14 CTT nt 58-60)]
# PCSK9, sequence (Q8NBP7 31-152, chain 1 of 2): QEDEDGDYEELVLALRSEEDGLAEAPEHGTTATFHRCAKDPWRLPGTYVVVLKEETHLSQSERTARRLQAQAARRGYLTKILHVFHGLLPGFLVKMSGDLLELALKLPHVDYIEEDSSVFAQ
# PCSK9, sequence (Q8NBP7 153-692, chain 2 of 2): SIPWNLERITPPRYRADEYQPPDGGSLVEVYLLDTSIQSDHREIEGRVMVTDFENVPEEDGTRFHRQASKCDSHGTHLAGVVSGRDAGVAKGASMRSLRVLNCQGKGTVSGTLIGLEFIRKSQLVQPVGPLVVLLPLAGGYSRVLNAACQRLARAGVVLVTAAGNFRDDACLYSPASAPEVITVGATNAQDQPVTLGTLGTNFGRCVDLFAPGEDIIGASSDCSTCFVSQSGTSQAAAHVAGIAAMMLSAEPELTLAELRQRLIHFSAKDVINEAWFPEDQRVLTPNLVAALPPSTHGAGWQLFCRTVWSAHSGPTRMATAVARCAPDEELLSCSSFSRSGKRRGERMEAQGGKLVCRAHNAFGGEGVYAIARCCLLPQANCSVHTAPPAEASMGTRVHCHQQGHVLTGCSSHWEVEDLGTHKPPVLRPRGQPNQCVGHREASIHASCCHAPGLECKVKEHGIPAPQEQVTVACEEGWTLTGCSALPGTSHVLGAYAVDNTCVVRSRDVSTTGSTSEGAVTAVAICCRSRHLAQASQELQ
sequence,measurement,value
CGAATCAGATTGGACCAGCCACGTTACTGATTCTTCTACCGTTTTTGCCCCCGGCACCTTCTGGAGTCCAGATGTAGGTAG,binding signal,~2 fold reduction in affinity
